From PubChem BioAssay (NCI)
About 79,000 compounds went through this panel and 15% of them were active in at least one assay; those are over-represented in the sample as a whole. Cut-off read from the data, not from the text of the source: active = growth inhibition above about 70%; inactive = the rest.

Assays:
[1] = NCI Yeast Anticancer Drug Screen. Data for the rad50 strain (AID 155);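 note: 0% = growth of vehicle-only cultures of the same strain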; conditions: S. cerevisiae rad50 strain growth inhibition; at 50.0 µM; active compounds read high
In short: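 Growth of the mutant yeast was measured after compound exposure and referenced to vehicle-treated cultures.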

[2] = NCI Yeast Anticancer Drug Screen. Data for the mec2-1 strain (AID 157); conditions: S. cerevisiae mec2-1 strain, at 50.0 µM, active compounds read high
In short: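 Compounds were applied to mec2-1 yeast cells. Their growth was then compared with that of vehicle-treated cultures to give growth inhibition.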

[3] = NCI Yeast Anticancer Drug Screen. Data for the sgs1 mgt1 strain (AID 161);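 note: 0% = growth of cultures given vehicle only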; conditions: S. cerevisiae sgs1 mgt1 strain, at 50.0 µM, active compounds read high
In short: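 Compounds are added to genetically altered yeast, and growth is compared with cultures given vehicle alone to give percent inhibition.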

[4] = NCI Yeast Anticancer Drug Screen. Data for the cln2 rad14 strain (AID 165);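 note: 0% = growth equal to vehicle treated cultures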; conditions: S. cerevisiae cln2 rad14 strain, at 50.0 µM, active compounds read high
In short: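 Strain: cln2 rad14 yeast, altered in cell cycle control and DNA damage repair. Read-out: growth inhibition vs vehicle.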

[5] = NCI Yeast Anticancer Drug Screen. Data for the bub3 strain (AID 167); conditions: S. cerevisiae bub3 mutant strain, at 50.0 µM, active compounds read high
In short: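 Whole-cell yeast assay. The mutant strain was incubated with compounds, and growth inhibition was determined by comparison with vehicle-treated cells.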

[6] = NCI Yeast Anticancer Drug Screen. Data for the mlh1 rad18 strain (AID 175); conditions: S. cerevisiae mlh1 rad18 strain growth inhibition; at 50.0 µM; active compounds read high
In short: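 A repair-deficient yeast strain is exposed to test compound, and growth is scored relative to vehicle-treated controls.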

Measured: growth inhibition

C(=C\c1ccc(-c2ccccc2)cn1)/c1ccccc1
inactive: [1] -8.5% | [2] -15.8% | [3] -3.45% | [4] -26.6% | [5] 24.8% | [6] -12%

CC(CS(C)(=O)=O)S(=O)(=O)Cc1ccccc1 (centres undefined)
inactive: [1] -2.4% | [2] 6.05% | [3] 3.2% | [4] -28.8% | [5] 6.25% | [6] -0.45%

N#CN=CN1CCN(c2ccccc2)CC1
inactive: [1] 4.8% | [2] -11.2% | [3] -0.15% | [4] -22.6% | [5] -5.4% | [6] -11.9%

COc1ccc2c(c1OC)C1NCCc3cc4c(cc3C1(OC)C2=O)OCO4 (centres undefined)
inactive: [1] 21.9% | [2] 2.35% | [3] 0.85% | [4] 0.5% | [5] 2% | [6] 8.55%

COC(=O)c1[nH]c(=O)c(C#N)c(C(=O)OC)c1C(=O)c1cccnc1
inactive: [1] 2.95% | [2] -3.55% | [3] -5.2% | [4] 18.7% | [5] -17.4% | [6] 25.6%

CC(C)C(=O)Nc1nc2c(ncn2C2OC(CO)C(O)C2O)c(=O)[nH]1 (centres undefined)
inactive: [1] 5.9% | [2] -23.6% | [3] -22.3% | [4] 8.15% | [5] -5.75% | [6] -4.15%

Fc1ccc(CN2COc3c(ccc4cccnc34)C2)c(F)c1
inactive: [1] 57.6% | [2] 43.6% | [3] 57.1% | [4] 29.6% | [5] 49% | [6] 52.2%

CN1CCN(C(=S)N(C)C(=O)c2ccc(Cl)cc2)CC1
inactive: [1] 13.3% | [2] -20.1% | [3] -20.3% | [4] 19.1% | [5] -22.9% | [6] -9.65%

Clc1cc(Cc2cc(Cl)c(Cl)c3c2OCOC3)c2c(c1Cl)COCO2
inactive: [1] -47.6% | [2] -24.9% | [3] -5% | [4] -22.4% | [5] -10.6% | [6] -18.3%

CCN(CC)CCNc1ccc2ncn3c4ccc(OC)cc4c(=O)c1c23
inactive: [1] 4.35% | [2] -1.9% | [3] -34.9% | [4] 18.6% | [5] 20.9% | [6] 34.2%

CCC(=O)c1c(O)c2ccccc2oc1=O
inactive: [1] -21.1% | [2] 9.45% | [3] -5.2% | [4] -4.1% | [5] 11.8% | [6] 8.1%

O=C(OCC(OC(=O)c1ccccc1)C1CC(C(O)C2CCCCC2)C(=O)O1)c1ccccc1 (centres undefined)
inactive: [1] 5.25% | [2] 22.1% | [3] 45.9% | [4] 10.2% | [5] 22.2% | [6] 30.6%

CCCCCCCCC1CO1 (centres undefined)
inactive: [1] 0.9% | [2] 3.55% | [3] -10.8% | [4] -19.5% | [5] -3.95% | [6] -6.85%

C=CCN(CC=C)C(=S)NC(=O)c1ccccc1
inactive: [1] 17.8% | [2] 27.8% | [3] 53.2% | [4] 16.9% | [5] 28.3% | [6] 2.25%

O=C(CCOP(=O)(NCCCl)NCCCl)c1ccccc1
inactive: [1] 5.2% | [2] -14.8% | [3] 0.25% | [4] 7.25% | [5] -11.7% | [6] 24%

C(=N\N1CCN(/N=C/c2c[nH]c3ccccc23)CC1)/c1c[nH]c2ccccc12
inactive: [1] 10.3% | [2] -11.5% | [3] -12.8% | [4] -1.05% | [5] 0.7% | [6] -3.05%

CN1CCN(C2CCCc3ccccc3C2O)CC1 (centres undefined)
inactive: [1] -0.75% | [2] 13.6% | [3] -15.7% | [4] -25.1% | [5] 1.3% | [6] 0.2%

C=C1CN(C2=NCCO2)C1
inactive: [1] -17.6% | [2] -39.6% | [3] -5.65% | [4] -12.9% | [5] -13.6% | [6] 4.05%

C(=C\c1ccccc1)/C=N/N=C/C=C/c1ccccc1
inactive: [1] -5.5% | [2] -30.1% | [3] -10.9% | [4] -37% | [5] 4.45% | [6] -4%
